The record followed here is PubChem BioAssay (NCI).

Some test systems named below: NCI-H23 lung; NCI-H226 lung; NCI-H322M lung; HOP-62 NSCLC; NCI-H460 lung; HOP-92 NSCLC; A549/ATCC NSCLC; 786-0 renal; COLO 205 colon; DU-145 prostate; K-562 leukemia; MALME-3M melanoma; MDA-MB-231 breast; RXF 393 renal; SF-268 CNS; SF-295 CNS; SF-539 CNS; UACC-257 melanoma; M14 melanoma.
Holding throughout (assay): NCI-60 one-dose screen, 48 h (100 = growth as untreated, 0 = no growth, -100 = all killed)
Common to all, as to details: 10 µM unless noted

This is part of a sample that, as a whole, favours compounds with a hit. Of some 83,000 tested, about 20% had one in any assay.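 Negative percent growth values reflect cell death: -40 means 40% of the cells present at the start died, and -100 means all died.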 Values without a mark were called inactive. Active and inactive are the calls of the source. Rule for the calls: active = growth percent below 10; inactive = the rest.

On to `O=C1CNc2cc(Cl)ccc2N1`, for which the growth with NCI-H23 lung is 96.7%; in the experiment on NCI-H226 lung, 103%; in the experiment with NCI-H322M lung, 106%; in the experiment with HOP-62 NSCLC, 99.2%; in the experiment on NCI-H460 lung it was 109%; in the experiment on HOP-92 NSCLC it was 102%. The growth in the experiment with A549/ATCC NSCLC is 113%; in the experiment on 786-0 renal, 109%; with COLO 205 colon it was 106%; with DU-145 prostate, 121%; with K-562 leukemia it was 104%; in the experiment on MALME-3M melanoma, 104%. Besides, the growth was 98.3% in the experiment on MDA-MB-231 breast; 101% in the experiment with RXF 393 renal; 103% in the experiment with SF-268 CNS; 105% in the experiment with SF-295 CNS; 106% in the experiment with SF-539 CNS; 113% in the experiment with UACC-257 melanoma. Also, the growth in the experiment on M14 melanoma was 114%.
Take `COc1ccc2c3c(ccc2c1)C(=O)/C(=C\O)CC3`: the growth in the experiment with NCI-H23 lung was 96.7%; with NCI-H226 lung it was 106%; in the experiment on NCI-H322M lung it was 110%; with HOP-62 NSCLC it was 114%; with NCI-H460 lung it was 102%; in the experiment on HOP-92 NSCLC it was 96.4%. For the same compound, the growth in the experiment on A549/ATCC NSCLC is 109%; in the experiment with 786-0 renal, 103%; in the experiment on COLO 205 colon, 105%; in the experiment with DU-145 prostate, 111%; in the experiment on K-562 leukemia it was 82.7%; in the experiment on MALME-3M melanoma it was 135%. For the same compound, the growth in the experiment on MDA-MB-231 breast is 102%; in the experiment on RXF 393 renal, 119%; with SF-268 CNS, 93.6%; in the experiment on SF-295 CNS it was 107%; with SF-539 CNS it was 96.4%; with UACC-257 melanoma, 101%. Moreover, in the experiment with M14 melanoma, the growth was 122%.
For the compound `CN(C)c1ccc(-n2nc3ccccc3n2)cc1`, the growth in the experiment with NCI-H23 lung is 95.6%; in the experiment with NCI-H226 lung, 86.4%; with NCI-H322M lung it was 111%; with HOP-62 NSCLC, 78%; in the experiment on NCI-H460 lung it was 105%; with HOP-92 NSCLC it was 86.9%. For the same compound, the growth in the experiment with A549/ATCC NSCLC was 92.3%; with 786-0 renal it was 83.3%; in the experiment on COLO 205 colon, 102%; in the experiment with DU-145 prostate, 101%; with K-562 leukemia, 70.1%; with MALME-3M melanoma, 117%. The growth is 85.4% in the experiment on MDA-MB-231 breast; 98.9% in the experiment with RXF 393 renal; 127% in the experiment on SF-268 CNS; 82.7% with SF-295 CNS; 86.1% in the experiment with SF-539 CNS; 101% in the experiment with UACC-257 melanoma. Further, in the experiment with M14 melanoma, the growth is 92.2%.
Consider `O=C1NC(=O)/C(=C/c2ccc(Cl)cc2Cl)N1`, for which the growth in the experiment on NCI-H23 lung is 91.2%; with NCI-H226 lung, 99.4%; in the experiment on NCI-H322M lung it was 104%; in the experiment on HOP-62 NSCLC it was 99.1%; in the experiment on NCI-H460 lung, 109%; in the experiment with HOP-92 NSCLC, 81.2%. Also, the growth was 101% with A549/ATCC NSCLC; 109% with 786-0 renal; 100% in the experiment with COLO 205 colon; 117% in the experiment on DU-145 prostate; 104% in the experiment on K-562 leukemia; 100% with MALME-3M melanoma. The growth was 110% in the experiment on MDA-MB-231 breast; 120% in the experiment with RXF 393 renal; 103% in the experiment on SF-268 CNS; 114% in the experiment on SF-295 CNS; 103% with SF-539 CNS; 108% with UACC-257 melanoma. Moreover, the growth with M14 melanoma was 121%.
For the compound `COC(=O)[C@H](Cc1cn(C)cn1)NC(=O)[C@@H](NC(=O)Nc1cc(C(F)(F)F)cc(C(F)(F)F)c1)C(C)C`, the growth in the experiment with NCI-H23 lung is -77.2% [100 µM] (active); with NCI-H226 lung it was -52.3% [100 µM] (active); in the experiment with NCI-H322M lung, -90.4% [100 µM] (active); with HOP-62 NSCLC, -98.6% [100 µM] (active); in the experiment on NCI-H460 lung, -45.9% [100 µM] (active); in the experiment on HOP-92 NSCLC, -96.6% [100 µM] (active). Further, the growth is -73% [100 µM] (active) in the experiment with A549/ATCC NSCLC; -90.6% [100 µM] (active) in the experiment on 786-0 renal; -94.4% [100 µM] (active) in the experiment on COLO 205 colon; -97.1% [100 µM] (active) in the experiment with DU-145 prostate; -53.5% [100 µM] (active) in the experiment on K-562 leukemia; -90.5% [100 µM] (active) in the experiment on MALME-3M melanoma. Moreover, the growth in the experiment with MDA-MB-231 breast is -90.2% [100 µM] (active); in the experiment on RXF 393 renal, -83.3% [100 µM] (active); with SF-268 CNS, -89.4% [100 µM] (active); in the experiment with SF-295 CNS it was -91% [100 µM] (active); in the experiment with UACC-257 melanoma, -95.9% [100 µM] (active); in the experiment on M14 melanoma it was -92.8% [100 µM] (active).
In the case of `COc1cc(C(=O)c2cc3c(cc2C)OCO3)cc(OC)c1OC`, the growth with NCI-H23 lung was 28%; in the experiment on NCI-H226 lung, 45.4%; in the experiment on NCI-H322M lung, 36%; with HOP-62 NSCLC it was 40.8%; in the experiment with NCI-H460 lung, 8.71% (active); with HOP-92 NSCLC, 37.4%. In addition, the growth with A549/ATCC NSCLC was 17.8%; with 786-0 renal, 51.3%; in the experiment on COLO 205 colon, -49.9% (active); in the experiment with DU-145 prostate, 21.5%; with K-562 leukemia, 13.7%; with MALME-3M melanoma, 50.4%. Further, the growth in the experiment with MDA-MB-231 breast was 23.3%; in the experiment on RXF 393 renal it was 42.9%; in the experiment on SF-268 CNS it was 43.1%; with SF-295 CNS, -50.4% (active); with SF-539 CNS, 6.27% (active); in the experiment with M14 melanoma it was 22.5%.
Take `COc1ccc(/C=C2\CCc3ccccc3C2=O)cc1`: the growth with NCI-H23 lung was 90.3%; with NCI-H226 lung, 103%; in the experiment on NCI-H322M lung, 98.1%; in the experiment with HOP-62 NSCLC, 85.8%; in the experiment with NCI-H460 lung it was 102%; in the experiment on HOP-92 NSCLC it was 84.2%. The growth in the experiment with A549/ATCC NSCLC was 77.4%; in the experiment on 786-0 renal, 91.5%; in the experiment on COLO 205 colon, 106%; with DU-145 prostate it was 98.2%; in the experiment on K-562 leukemia it was 20.7%; in the experiment with MALME-3M melanoma, 86.1%. Moreover, the growth was 87.3% with MDA-MB-231 breast; 103% in the experiment on RXF 393 renal; 100% with SF-268 CNS; 32.5% in the experiment on SF-295 CNS; 105% in the experiment with SF-539 CNS; 99.2% in the experiment on M14 melanoma.
